Screening results from PubChem BioAssay.
Sampled rows, rich in hits. Any-hit rate of the full collection: about 1.6%.
BH1578 lux ind: induces V. cholerae light production without autoinducers | V. cholerae BH1578 lux reporter, luminescence, 6 h | 350,000 compounds, 0.16% hits | AID 588436 | activation, % at 18.7 µM; in the data active = activation mostly above about 9.7%, no sharp cut-off
SARS 3CLpro inh: SARS-CoV 3CLpro protease inhibition. P0C6X7. recombinant SARS-CoV 3CLpro, quenched FRET peptide cleavage. inhibition, % at 6 µM. 290,000 compounds, 0.14% hits; in the data active = inhibition above about 12%
PrP 5UTR inh: suppresses PrP 5' UTR mRNA reporter expression | AID 488862 | cell-based PrP 5' UTR mRNA reporter, plate reader | 340,000 compounds, 0.35% hits | inhibition, % (test concentration not listed); in the data active = inhibition above about 52%
PfHsp40 yeast: rescue of PfHsp40-mediated yeast toxicity | S. cerevisiae expressing PfHsp40, growth rescue, ATP luminescence | growth rescue, % at 12.5 µM | 340,000 compounds, 0.68% hits; in the data active = growth rescue above about 28%, passing the limit was not always enough;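 note: yeast W303a lacking pdr1 and pdr3 grown in galactose medium; growth measured after three days at 30 °C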
SSB-PriA inh: blocks PriA binding to SSB C-terminal tail; AlphaScreen SSBct-PriA binding, biotinylated peptide; inhibition, % at 33 µM; 430,000 compounds, 0.6% hits; in the data active = inhibition mostly above about 37%, no sharp cut-off; inactive = mostly below about 20%
PrPC surface inh: reduces human prion protein on the cell surface. P04156. cell surface PrPC, TR-FRET read-out. inhibition, % at 13.8 µM. 370,000 compounds, 0.43% hits; in the data active = inhibition above about 24%
A number is an active result; 0 = inactive; ? = inconclusive; - = no result shown; + = active, no number; ! = not confirmed by another sample.

SMILES | BH1578 lux ind | SARS 3CLpro inh | PrP 5UTR inh | PfHsp40 yeast | SSB-PriA inh | PrPC surface inh
Cc1nc2cc(NC(=O)c3ccc([N+](=O)[O-])s3)ccc2s1 | 0 | 0 | 0 | 0 | 0 | 0
O=C(Cn1cccc1)NC1CCC(Oc2ccccn2)CC1 (configuration not stated) | - | - | - | - | 0 | -
O=C(N/N=C/c1cccc2cccnc12)c1ccccc1 | - | - | - | - | + | -
Cc1ccc(O)c(-c2cc(-c3cccc(F)c3)n[nH]2)c1 | 0 | 0 | 0 | ? | 0 | 0
CCN(CC)c1ccc(/C=N/Nc2nc3ccccc3[nH]2)c(O)c1 | - | 0 | 0 | 157.6 | - | 0
O=C(N[C@@H](Cc1ccccc1)C(=O)N[C@@H](Cc1ccccc1)C(=O)O)OCc1ccccc1 | 0 | - | 0 | 0 | 0 | 0
O=C1CCc2cc(S(=O)(=O)NCc3ccccn3)cc3c2N1CC3 | - | - | - | - | 0 | -
CNc1sc(C(=O)c2cccs2)c(N)c1-c1nc2ccccc2s1 | 0 | 0 | 0 | 0 | 53 | 0
Cc1ccc2[nH]c3nc(NN)nnc3c2c1 | 0 | 0 | 0 | 0 | 89.7 | 0
N#Cc1c(NC(=O)Nc2cccc(Cl)c2)sc2c1CCC2 | - | - | - | - | 0 | -
COc1ccc(S(=O)(=O)NCC2CCN(Cc3ccccc3)CC2)cc1F | - | - | - | - | 0 | -
O=C(Cc1csc(NC(=O)C2CC2)n1)NCc1ccco1 | - | - | - | - | 0 | -
Cc1ccnc(NC(c2ccsc2)c2ccc3ccc(C)nc3c2O)c1 (configuration not stated) | 0 | 0 | 0 | 249.6 | 0 | 0
Cc1cc(C(=O)Nc2ccccc2S(C)(=O)=O)n(C)n1 | - | - | - | - | 0 | -
CCN(CC)S(=O)(=O)c1ccc(/C(O)=C2/C(=O)C(=O)N(CCOC)C2c2ccccc2)cc1 (configuration not stated) | 0 | 0 | 0 | 97 | - | 0
CC(C)C(=O)Nc1nc(-c2ccccn2)cs1 | - | - | - | - | 73.8 | -
CC(C)CCN1C(N(C)C)=NC[C@@H]1C | 26.5 | - | 0 | 0 | 0 | 0
Oc1ccc(CNc2cc(Cl)cc(Cl)c2)c2cccnc12 | - | - | - | - | 67 | -
CCOCC(=O)NCC(Cc1cccc(F)c1)N1CCNC1=O (configuration not stated) | - | - | - | - | 0 | -
CO/N=C/c1ccc(N2CCOCC2)c([N+](=O)[O-])c1 | 0 | 0 | 0 | 0 | - | 0
COC(=O)CSc1ccc2nnc(-c3ccccn3)n2n1 | - | - | - | - | 77 | -
CN(C)c1ccc(-c2nc3ccccc3n2CCOc2ccccc2)cc1 | - | - | - | - | 29.0 | -
CC1=NCCN1S(=O)(=O)c1cc([N+](=O)[O-])ccc1Cl | 0 | 0 | 0 | 0 | 35.0! | 0
Cc1nc(S(=O)(=O)NC2CCC(Oc3nccnc3C#N)CC2)cn1C (configuration not stated) | - | - | - | - | 0 | -
CCCc1cc(=O)oc2c(CNc3ccc(OCC)cc3)c(O)ccc12 | 0 | 0 | 0 | 48 | 0 | 0
SMILES | BH1578 lux ind | SARS 3CLpro inh | PrP 5UTR inh | PfHsp40 yeast | SSB-PriA inh | PrPC surface inh
Cn1c(O)c(C=Nc2ccc(N3CCOCC3)cc2)c(=O)n(C)c1=S | 0 | 0 | 0 | 68.0 | 0 | 0
OCCCn1c(-c2ccccc2)csc1=Nc1ccccc1 | 0 | 0 | 0 | 0 | 42.1 | 0
O=S(=O)(c1cccc(C(F)(F)F)c1)N1CCC(O)(c2cccnc2)CC1 | 0 | 0 | 0 | 0 | 0 | 0
CC1CCc2cc(F)ccc2N1C(=O)Cc1cc(-c2ccc3c(c2)OCO3)on1 (configuration not stated) | - | - | - | - | 0 | -
O=C(Cc1ccc(S(=O)(=O)N2CCOCC2)s1)Nc1ccccc1Br | 0 | 0 | 0 | 0 | 0 | 0
Cn1cc(C(=O)NCC(C)(O)c2ccc3c(c2)OCO3)nn1 (configuration not stated) | - | - | - | - | 0 | -
CCCCC(=O)NCc1ccc2c(c1)cc(C)n2C | 0 | 0 | 0 | 0 | 0 | 0
Nn1c(SCc2ccccc2)nnc1-c1ccccn1 | - | 0 | 0 | 0 | 45 | 0
O=C(/C(N=Nc1cccc(C(F)(F)F)c1)=C(/O)c1cccs1)C(F)(F)F | 0 | 0 | 0 | 195 | - | 0
O=C(CSc1ccccc1)Nc1cc(S(=O)(=O)N2CCOCC2)ccc1N1CCOCC1 | 0 | 0 | 0 | 59 | 0 | 0
